Assay outcomes (PubChem)
Many of the other results were omitted from the sample, so hits are more common in it than they were.
GIRK2 act = Activators of human GIRK2-containing channels; P48051; HEK293 GIRK2/NPY4 cells, thallium flux fluorescence; activation (% efficacy), % for hits at 37.5 µM; 34,000 tested, under 10 active;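 active = primary screen hit, no activity in plain HEK293 cells, and in GIRK2-only cells above 5% efficacy rising with concentration; inactive = the rest, including fluorescent compounds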;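 also: efficacy is normalized control-subtracted fluorescence 15 s after thallium addition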
AMPAR-TARP mod = GluA2-stargazin AMPA receptor complex modulation; calls only at 30 µM; 3.5% of 40,000 active; HEK293 GluA2+stargazin, membrane potential dye (FDSS), glutamate EC50; hits were called plate by plate, in both directions; O88602+P19491; AID 1259245;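 active = any of four per-well response measures lying three or more SD from its plate-wide compound average, in either direction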
* = called active by the depositor; i = inactive; . = no result given; + = active, no number.

SMILES	GIRK2 act	AMPAR-TARP mod
COc1ccc(C(=O)Nc2nnc(-c3ccccc3OC)o2)cc1OC	.	+
CCn1c(C2CC(=O)N(C(C)(C)C)C2)nc2ccccc21 (centres undefined)	.	i
O=C(/C=C/c1ccco1)NCCCn1cccc1	i	i
COc1cccc(C(O)=C2C(=O)C(=O)N(c3ccccn3)C2c2ccc(OC)c(OC)c2)c1 (centres undefined)	i	.
C/C=C/Cn1c(=O)c2c(nc3n(-c4ccccc4O)c(C)c(C)n23)n(C)c1=O	.	i
COC(=O)c1sccc1S(=O)(=O)N(CC(=O)Nc1cc(C)ccc1C)c1ccc(Cl)cc1	i	i
CCOCCn1c(=O)c2c(nc3n(-c4ccc(CC)cc4)c(C)c(C)n23)n(C)c1=O	.	i
COC(=O)Cn1c(-c2ccccc2)cn2c3c(=O)n(C)c(=O)n(C)c3nc12	i	+
COC(=O)Nc1nc(CC(=O)Nc2ccc(OC)c(OC)c2)cs1	i	.
Cc1ccc([N+](=O)[O-])cc1NC(=O)c1ccc(=O)n(Cc2ccccc2)c1	i	i
CCOc1ccc(-c2ccc(=O)n(CC(=O)NCc3ccccc3)n2)cc1	i	i
CC(C)(C)C(=O)Nc1sc(SCC(N)=O)nc1-c1ccccc1	i	i
Cc1cc(-c2nnc(NC(=O)CCSc3ccccc3)o2)nn1C	i	i
O=C(CCCCn1c(=O)c2ccccc2n(CC(=O)NC2CCCCC2)c1=O)NCc1cccs1	i	+
Cc1cc(C)c(S(=O)(=O)n2nc(C)c(C)c2C)c(C)c1	.	+
O=C(COc1ccccc1C1CC(c2ccccc2)=NN1C(=O)c1ccccc1)NCCO (centres undefined)	.	+
O=C(CSc1nccn(-c2ccc(Cl)cc2)c1=O)Nc1ccc(F)cc1F	.	+
COc1ccc(N(CC(O)CNCCC(C)C)S(=O)(=O)c2ccc(C)cc2)cc1 (centres undefined)	.	+
COc1ccc(Br)cc1C1SCCN1S(=O)(=O)c1cccc(C)c1 (centres undefined)	.	+
COc1ccc(-n2c(C)nc3ccc(NC(=O)c4ccc(F)c(F)c4)cc3c2=O)cc1	.	+
Cc1cc(C)cc(C(=O)N2CCN(c3nc(C)cc(N4CCCCC4)n3)CC2)c1	.	i
Cc1nc2ccc3nc(NC(=O)C4CCN(S(C)(=O)=O)CC4)sc3c2s1	i	.
Cn1nc(CNC(=O)CSc2nc3ccccc3o2)c2ccccc2c1=O	i	i
COc1cc(S(=O)(=O)Nc2cc(Cl)ccc2O)c(OC)cc1Cl	i	+
CCc1ccc(NCc2cc3ccc(OC)cc3n(CC(=O)Nc3ccc(OC)cc3)c2=O)cc1	i	+
SMILES	GIRK2 act	AMPAR-TARP mod
COc1ccc(CCC(=O)NCC(O)c2ccc(C(F)(F)F)cc2)cc1 (centres undefined)	i	.
CCc1ccc(NC(=O)c2cc3ccccc3o/c2=N\OC(C)=O)cc1	.	i
COc1cc(C(=O)Nc2ccc3c(c2)N(C(=O)C(C)C)CCC3)cc(OC)c1OC	.	i
COC(=O)c1ccc(C(=O)Nc2sc3c(c2-c2nc4ccccc4s2)CCN(C(C)C)C3)cc1	.	i
CCc1ccc2nc(N(CCN3CCOCC3)C(=O)c3cc(C)no3)sc2c1	i	.
CCN(C(=O)c1cc(N2C(=O)CCS2(=O)=O)ccc1Cl)C1CCS(=O)(=O)C1 (centres undefined)	i	i
Cc1cc(=O)[nH]c(SCC(=O)N2CCN(C(c3ccccc3)c3ccccc3)CC2)n1	.	i
COc1ccc(S(=O)(=O)N2CCCCC2CC(=O)NC2CCCCC2)cc1 (centres undefined)	.	i
Cc1csc(NC(=O)c2ccc(S(=O)(=O)Nc3ccc(OC(F)(F)F)cc3)o2)n1	i	+
O=C(Cn1cc(-c2ccccc2)c(N2CCOCC2)n1)N1CCN(c2ccccc2)CC1	i	i
O=C1CC(c2nc3ccccc3n2Cc2ccc(F)cc2)CN1Cc1ccc(F)cc1 (centres undefined)	.	i
O=C(Cc1ccc(NC(=O)NCc2cccs2)cc1)NCC(F)(F)F	i	.
Cn1cccc1C(O)CNC(=O)CN1C(=O)CCC1=O (centres undefined)	i	i
Cn1nccc1C(=O)Nc1cccc2c1C(=O)NC2=O	i	.
COC(=O)c1ccccc1NC(=O)Cn1cc(-c2ccccc2)c(N2CCOCC2)n1	i	+
COCc1cc(=O)[nH]c2cc(NC(=O)Cn3cnc4ccccc4c3=O)ccc12	i	.
COCCn1c(=NC(=O)c2ccno2)sc2cc(F)cc(F)c21	i	+
Cn1cccc1C(CNC(=O)C(=O)NC1CCCC1)N1CCCC1 (centres undefined)	i	i
Cc1cc(N2CCCC2)nc(N2CCN(C(=O)c3ccccc3)CC2)n1	.	+
CCN1C(=O)C(CC(=O)Nc2cccc(OC)c2)SC1=NS(=O)(=O)c1ccc(C)cc1 (centres undefined)	i	.
CCOC(=O)c1c(NC(=O)COc2cccc3c2CCN(Cc2ccc(Br)cc2)C3=O)sc2c1CCC2	.	+
CSCCn1c(=NC(=O)c2ccn(C)n2)sc2cc3c(cc21)OCCO3	i	+
COc1ccc(OC)c(S(=O)(=O)Nc2ccc(C)c(N3CCCC3=O)c2)c1	.	i
O=C(COc1ccccc1C1CC(c2ccccc2)=NN1C(=O)c1ccccc1)N1CCOCC1 (centres undefined)	.	+
Cc1cc(NC(=O)C(c2ccccc2)c2ccccc2)n(C2CCS(=O)(=O)C2)n1 (centres undefined)	i	i
SMILES	GIRK2 act	AMPAR-TARP mod
Cn1cccc1C(CNS(=O)(=O)Cc1ccccc1Cl)N1CCOCC1 (centres undefined)	i	i
CCOC(=O)CN1CCN(c2nc3c(c(=O)[nH]c(=O)n3C)n2Cc2ccc(F)cc2)CC1	.	i
COc1ccccc1CCNC(=O)c1cnn2c(C(F)F)cc(C)nc12	.	+
O=C(NCC1(O)CCc2ccccc21)Nc1ccc(Cl)c(Cl)c1 (centres undefined)	i	+
CC(C)c1ccc(S(=O)(=O)N2CCN(C(=O)COc3ccccc3)CC2)cc1	.	i
CCOc1ccc(C(=O)Nc2cc3c4c(c2)CCC(=O)N4CCC3)cc1	i	i
COc1ccc(CCNC(=O)CC2CCCCN2S(=O)(=O)c2ccc(Cl)cc2)cc1OC (centres undefined)	.	+
CCc1cc2c(N3CCN(c4nc(C)cc(C)n4)CC3)ncnc2s1	.	i
O=C(Nc1ccc2c(c1)N(C(=O)C1CC1)CC2)c1cc(Br)ccc1Cl	i	i
O=C(c1ccco1)N(CCN1CCOCC1)c1nc2ccc(Cl)cc2s1	.	+
COc1cn(CC(=O)NC2CCCCC2)c(CSc2ccccc2)cc1=O	.	+
Brc1ccc(Cn2c(CN3CCCC3)nc3ccccc32)cc1	.	i
CCCC(=O)NCc1cc(-c2nn(C)c(=O)c3ccccc23)ccc1OC	.	i
O=C(NCC1CCN(c2ncccn2)CC1)Nc1cccc(C(F)(F)F)c1	i	+
CCSc1nnc(NC(=O)Cn2c(-c3cnccn3)nc3ccccc32)s1	i	i
CSCCC(C)(O)CNC(=O)c1cc2ccccc2oc1=O (centres undefined)	i	i
COc1cccc(C(CNC(=O)C(=O)NCc2cccs2)N2CCOCC2)c1 (centres undefined)	i	i
COc1ccc(N2CCN(c3nc4c(c(=O)[nH]c(=O)n4C)n3CC(=O)c3ccccc3)CC2)cc1	.	i
COc1ccccc1-c1nc(COC(=O)c2nnn(-c3ccc(C)cc3)c2C)c(C)o1	.	i
